# Compound activity deposited in PubChem BioAssay by National Center for Advancing Translational Sciences (NCATS).
# IL-1B inflam inh = blocks inflammasome-driven IL-1 beta release; THP-1 LPS/ATP IL-1B secretion, AlphaLISA, 16 h; stronger effect = lower value; activity change, % at 57.5 µM; 4.7% of 360,000 active; AID 743279; in the data active = activity change below about -50%; inconclusive = mostly about -30% to -49%; also: % is scaled to controls: 0 for no effect and ±100 for the full control effect
#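 THP-1 cells pretreated 1 hr with compounds (up to 57.5 uM final), then stimulated with LPS (250 ng/mL final) plus ATP (1.25 mM final); secreted IL-1B measured by AlphaLISA after 16 hr, decreased signal indicating inhibition.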
# TDP1 cell noCPT = qHTS for Inhibitors of human tyrosyl-DNA phosphodiesterase 1 (TDP1): qHTS in cells in absence of CPT; DT40 Tdp1-/- hTDP1 cells, no CPT, ATP luminescence, 48 h; Potency, µM (doses to about 46.2 µM), without a hit: at the top dose activity change, negative = growth inhibition, usual class: inhibitors; 15% of 420,000 active; AID 686978, 2013; also: potency is read from the fitted curve at half-maximal effect; % is scaled to controls: 0 for no effect and ±100 for the full control effect; nearly all actives have a fitted effect of over 55% in size
#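 Chicken DT40 Tdp1-/- cells complemented with human TDP1, screened without camptothecin (DMSO vehicle only), 400 cells/well. Compounds pin-transferred, cells incubated at 37 °C for at least 48 hr. Growth read as ATP-dependent luminescence (CellTiter-Glo, 30 min at RT).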
# TDP1 cell CPT = DT40-hTDP1 cell growth loss with CPT | 12% of 420,000 active | Potency, µM (highest dose often 46.2 µM), inactives show at the top dose activity change, negative = growth inhibition, hits mostly inhibitors | AID 686979 | chicken DT40 Tdp1-/-;hTDP1 cells + 20 nM CPT, ATP luminescence, 48 h; also: potency is read from the fitted curve at half-maximal effect; % is scaled to controls: 0 for no effect and ±100 for the full control effect; nearly all actives have a fitted effect of over 55% in size
#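 Chicken DT40 Tdp1-/- cells stably complemented with human TDP1 were seeded at 400 cells/well in medium containing 20 nM camptothecin, exposed to pin-transferred compounds, and grown at 37 °C for at least 48 hr. Viability was read as ATP luminescence.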
# TGFb inhibitor = TGF-b pathway inhibition. HepG2 CAGA-GFP TGF-b/SMAD3 reporter, GFP fluorescence, 18 h; TGF-beta stimulated, 500 pg/mL final. Potency, µM (series often up to 46.1 µM), for the others: at the highest dose activity, negative = inhibition, most hits filed as inhibitors. 1.2% of 410,000 active. AID 588855; also: potency is read from the fitted curve at half-maximal effect; % is scaled to controls: 0 for no effect and ±100 for the full control effect; nearly all actives have a fitted effect of over 65% in size
#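 Per well, imaged GFP fluorescence of HEPG2 CAGA-GFP cells gives the signal; cells get compound, then TGF-beta (500 pg/mL final), 18 h at 37 degrees C; %Activity versus -TGF-beta and +DMSO controls.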
# HepG2 tox = counter-screen for TGF-b inhibitors: cytotoxicity in HepG2 cells; HepG2 CAGA-GFP viability, ATP luminescence, 18 h; Potency, µM (highest dose often 46.1 µM), for the others: at the top dose activity change, negative = cytotoxicity, most hits filed as cytotoxic; 0.76% of 410,000 active; also: potency is read from the fitted curve at half-maximal effect
#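 HepG2 CAGA-GFP cells (1000/well, DMEM with 1% FBS) received compound, then TGF-beta at 500 pg/mL final, and were incubated 18 hours at 37 degrees C. Viability was read by CellTiter-Glo luminescence. Media-only wells were set as complete cell-killing and DMSO as no toxicity.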
# TDP1 block = blocks human tyrosyl-DNA phosphodiesterase 1. Potency, µM (highest dose often 130 µM), for the others: top-dose activity change, negative = inhibition, usual class: inhibitors. Q9NUW8. 0.28% of 350,000 active. recombinant TDP1, AlphaScreen DNA substrate cleavage; also: potency is read from the fitted curve at half-maximal effect; % is scaled to controls: 0 for no effect and ±100 for the full control effect; nearly all actives have a fitted effect of over 40% in size
# Target sequence (Q9NUW8 whole entry, looked up): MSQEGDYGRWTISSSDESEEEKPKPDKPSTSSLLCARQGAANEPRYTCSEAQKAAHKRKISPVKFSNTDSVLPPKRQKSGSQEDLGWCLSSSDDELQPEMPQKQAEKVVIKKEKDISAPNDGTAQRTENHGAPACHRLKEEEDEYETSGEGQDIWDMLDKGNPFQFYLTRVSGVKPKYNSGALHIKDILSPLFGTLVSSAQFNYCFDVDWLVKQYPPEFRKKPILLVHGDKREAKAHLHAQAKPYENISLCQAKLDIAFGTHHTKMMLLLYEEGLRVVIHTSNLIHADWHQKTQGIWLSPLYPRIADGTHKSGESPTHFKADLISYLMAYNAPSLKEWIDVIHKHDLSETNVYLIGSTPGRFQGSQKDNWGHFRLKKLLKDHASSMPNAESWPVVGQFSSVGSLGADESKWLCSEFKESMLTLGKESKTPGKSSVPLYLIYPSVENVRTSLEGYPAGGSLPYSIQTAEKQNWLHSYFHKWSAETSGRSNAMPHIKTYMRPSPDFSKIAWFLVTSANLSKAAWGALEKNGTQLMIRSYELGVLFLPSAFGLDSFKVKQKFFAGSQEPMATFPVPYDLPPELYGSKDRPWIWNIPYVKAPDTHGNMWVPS
#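 E. coli-derived human Tdp1, 1 nM final. Cpd preinc 15 min RT; substrate 15 nM final, 5 min RT; AS bead mix 10 ug/ml final, 10 min RT. Signal loss = tyrosine-FITC cleavage. No-enzyme wells = max signal.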
# Starred values were filed as active, the others as inactive; ? = inconclusive; nt = not tested or not shown; [ ] = remark or other dose. A selection: hits, their analogues and other compounds. The true share with any hit is near 19%. Unless noted, calls follow the shape of the dose curve; as a rule, active = well fitted curve in the direction sought with a large enough effect; inconclusive = small, poorly fitted or top-dose-only effect, or another doubt; inactive = no such curve, though single readings can be large; an effect the other way counts as inactive or inconclusive.
SMILES,IL-1B inflam inh,TDP1 cell noCPT,TDP1 cell CPT,TGFb inhibitor,HepG2 tox,TDP1 block
COc1ccc2c(=O)c(-c3ccc(C)cc3)c(-c3ccccc3)oc2c1,0,7.3µM*,12µM*,-7%,-12%,-2%[56.1 µM]
COc1cccc(C(=O)C2CCCN(Cc3cn(C)nc3-c3ccccc3)C2)c1 (stereo not given),-11,?,23µM*,8%,4%,nt
Cc1ccc(C)c(NC(=O)CN(C)C(=O)c2ccc(S(=O)(=O)N3CCCCCC3)cc2)c1,-15,-2%,-33%,3%,-4%,0%
COC(=O)c1cc(-c2ccc(S(=O)(=O)N3CCCCC3)cc2)c(C(F)(F)F)s1,9,23µM*,?,19%,23%,0%
Cc1nnc(SCCCn2c(N3CCN(c4ccccc4)CC3)nc3c2c(=O)[nH]c(=O)n3C)s1,-29,?,?,2%,1%,3%
COc1cccc(CN2C(=O)c3ccccc3C2C(=O)NCCc2ccccc2)c1 (stereo not given),nt,-25%,?,0%,-16%,1%
Cc1cc(Cl)cc(Cl)c1OCCCCN(C)C,0,18µM*,?,-18%,-38%,-8%
Cc1oc2ncn(C)c(=O)c2c1C(=O)Nc1ccccn1,nt,0%,16%,7%,-5%,-1%
COc1cccc(Nc2ncc3nc(-c4ccccc4)c(=O)n(C[C@H]4CCCO4)c3n2)c1,nt,?,-4%,nt,nt,nt
CCOc1ccc(CCNC(=O)c2[nH]c(C)c(C(C)=O)c2CC)cc1OCC,30,23µM*,18µM*,-28%,-33%,7%
CCN=C1SC(CC(=O)NCC)C(=O)N1CC (stereo not given),-12,-2%,4%,16%,-3%,0%
Cc1ccc(S(=O)(=O)N2CCCC2CNC(=O)C(=O)Nc2ccccc2)cc1 (stereo not given),?,?,29µM*,3%,-35%,nt
O=C(C1CCCCC1)N1CCN(c2ccnc3cc(Cl)ccc23)CC1,?,12µM*,10µM*,-24%,-160%,7%
COc1ccc(Cc2nc3ccc(C(=O)NCCCN4CCN(C)CC4)cc3o2)cc1,nt,?,?,-23%,-33%,-2%
C/C=C/c1ccc(OC(C)[C@@H](O)c2ccc(O)c(OC)c2)c(OC)c1 (stereo not given in full),nt,-16%[9.04 µM],-16%[9.04 µM],nt,nt,7%
C=CCN(c1ccccc1Cl)S(=O)(=O)c1cccc(C(=O)NCCc2ccc(OC)cc2)c1,0,21µM*,?,-17%,-38%,2%
O=c1c(-c2ccc(F)c(F)c2)nc2cncnc2n1Cc1ccc(F)cc1,nt,16µM*,15µM*,nt,nt,nt
O=C(/C=C/c1c(Cl)nc2ccccn12)N1CCN(c2ccccc2F)CC1,-21,23µM*,-19%,6%,8%,0%
COc1ccc(-c2cc(C(F)(F)F)n3nc(C(N)=O)cc3n2)cc1,23,-14%,1%,-1%,21%,nt
CCc1c(C)nc2ncnn2c1NCc1cccs1,-6,26µM*,?,2%,-5%,8%
CSc1ncc(C(=O)Nc2cccc(C)c2C)c(C)n1,?,-10%,-26%,0%,-3%,nt
Brc1ccccc1Cn1cnc2ccccc21,11,21µM*,?,?,-31%,nt
CN(C)S(=O)(=O)c1cccc(NC(=O)c2ccc3c(c2)OCCO3)c1,-3,15µM*,15µM*,0%,-18%,-1%
CCOC(=O)N(C)c1c(CC)nc2c(OCc3cccc(Cl)c3)cccn12,-7,?,?,-8%,-13%,nt
O=C(CN1CCN(Cc2ccccc2)CC1)N1CCCCCC1,24,-1%,9%,6%,16%,4%
SMILES,IL-1B inflam inh,TDP1 cell noCPT,TDP1 cell CPT,TGFb inhibitor,HepG2 tox,TDP1 block
OCCCCNCc1ccc(OCc2ccc(Cl)cc2)cc1,-3,?,?,?,-22%,-1%
CCCNC(=S)N1CCC(C(=O)c2ccc(Cl)cc2)CC1,29,?,23µM*,?,-29%,nt
Cc1ccc(C2(c3noc(CN(C)Cc4cnn(C)c4)n3)CCCC2)cc1,-22,?,21µM*,-15%,-16%,8%
COc1ccc(N(CC(=O)Nc2cc(C)ccc2C)S(=O)(=O)c2c(C)nn(C)c2C)cc1,20,26µM*,?,0%,-16%,3%
C/C=C1\C2C=C(C)C[C@@]1(N)c1ccc(=O)[nH]c1C2,nt,-1%,19%,nt,nt,8%[56.1 µM]
Cc1ccc2nc(-c3cc(NC(=O)/C=C/c4ccccc4)ccc3Cl)oc2c1,nt,16µM*,23µM*,3%,-15%,2%[12.3 µM]
Cc1ccc(S(=O)(=O)N2CCN(C(=O)c3ccccc3)CC2)cc1,?,-1%,-26%,1%,4%,0%
CC(=O)c1ccc(Nc2nc(C(N)CCc3ccccc3)cs2)cc1 (stereo not given),?,16µM*,?,-11%,-20%,nt
CCOc1ccc(C(=O)Nc2cc(-c3nc4ccccc4o3)ccc2C)cc1Cl,nt,-6%,-12%,9%,2%,2%[12.3 µM]
CCCCCCCCN1C(=O)[C@H](CC(=O)NCCc2ccccc2OC)C[C@@]2(C(=O)OCC)CCCC=C12,?,29µM*,?,nt,nt,nt
O=C(CSC1=NCCS1)NC(c1ccccc1)c1ccccc1,-72*,16µM*,?,-2%,-5%,5%
Cn1ccc2c(-c3ccc(CO)cc3)cc3c(c21)C1CCC3O1 (stereo not given),18,?,-104%,?,-28%,nt
Cc1ccc(C)c(Cn2c(=O)n(Cc3ccccc3)c(=O)c3c(C)c(C)sc32)c1,nt,-10%,-9%,4%,-15%,3%
Cc1cc(C)n(CC(=O)N/N=C/c2cccs2)n1,-1,-8%,22%,8%,-24%,-11%
